Measured values as given in PubChem BioAssay (NCI).
This is part of a sample that, as a whole, favours compounds with a hit. Of some 83,000 tested, about 20% had one in any assay.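 Testing used 96-well plates and a 48-hour single-concentration exposure. Example: -40 means 40% of the starting cells died.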 Unmarked numbers belong to inactive results. Calls of active or inactive are those of the source. Rule for the calls: active = growth percent below 10; inactive = the rest.

These compounds were tested on HL-60(TB) leukemia (assay: NCI-60 one-dose screen, 48 h (100 = growth as untreated, 0 = no growth, -100 = all killed)). Conditions: 10 µM unless noted.
Work on `CCOC(=O)c1nn(-c2ccccc2)c(=O)c2c(N)c(C#N)c(-c3cccs3)cc12` yielded a growth of 113%.
Compound `C[C@@H]1OCC2(CCN(c3cnc(C(=O)Nc4cc(F)cc5cccnc45)cn3)CC2)[C@@H]1N` has a growth of 20.4%.
In the case of `CC(C)=CCC[C@](C)(O)[C@H]1CC[C@]2(C)[C@@H]1CC[C@@H]1[C@@]3(C)CC[C@H](N)C(C)(C)[C@@H]3CC[C@]12C`, the growth is reported as -24.1% (active).
For `C=C(C=O)[C@@H]1CC[C@]2(COC(C)=O)CC[C@]3(C)C(CC[C@@H]4[C@@]5(C)CC[C@H](OC(C)=O)C(C)(C)[C@@H]5CC[C@]43C)[C@@H]12` (stereo not given in full), the growth was -10.9% (active).
For `Cn1ccnc1C(=O)/C=C/c1ccc(C(=O)Nc2ccc(NC(=O)CCNC(=O)c3csc(Br)n3)cc2)cc1`, the growth was 41%.
